# Test results published in ChEMBL document CHEMBL5606458, “ASAP - ZIKV NS2B-NS3 protease fluorescence single point” (2024).
# The whole screen tested about 2,700 compounds, of which about 160 (5.9%) showed an effect of 50% or more. Only a selection was taken, and strong results are over-represented in it overall.
# Biological target: Nonstructural protein 3 (Zika virus) (UniProt A0A024AXB9)
# Sequence (A0A024AXB9 as listed by the source): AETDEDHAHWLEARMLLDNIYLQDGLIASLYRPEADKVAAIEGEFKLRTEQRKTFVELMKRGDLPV
smiles,measurement,setting,value
CCn1ccnc(N2CC[C@H](c3ccn[nH]3)C2)c1=O,inhibition,"PRVABC59, Concentration 49.5 uM, Number of replicates 2.0, Standard deviation 1.2586397664505307 %",6.21%
same,inhibition,"PRVABC59, Concentration 99.01 uM, Number of replicates 2.0, Standard deviation 2.3660377586558408 %",15.1%
same,inhibition,"PRVABC59, Concentration 198.0 uM, Number of replicates 2.0, Standard deviation 2.03279173119948 %",28.1%
NCc1cccc(NC(=O)Cc2ccc(OCc3ccccc3)cc2)c1,inhibition,"PRVABC59, Concentration 49.5 uM, Number of replicates 2.0, Standard deviation 0.6755896628980406 %",-0.82%
same,inhibition,"PRVABC59, Concentration 99.01 uM, Number of replicates 2.0, Standard deviation 0.4165875428765907 %",8.98%
same,inhibition,"PRVABC59, Concentration 198.0 uM, Number of replicates 2.0, Standard deviation 2.4964043674210097 %",40.9%
NCc1cccc(CNC(=O)[C@@H](NC(=O)OCc2ccccc2)c2ccc(OCc3ccccc3)cc2)c1,inhibition,"PRVABC59, Concentration 49.5 uM, Number of replicates 2.0, Standard deviation 0.160775728553173 %",99.2%
same,inhibition,"PRVABC59, Concentration 99.01 uM, Number of replicates 2.0, Standard deviation 0.12446874737194843 %",99%
same,inhibition,"PRVABC59, Concentration 198.0 uM, Number of replicates 2.0, Standard deviation 0.3293253590204834 %",98.1%
NCc1cccc(NC(=O)[C@@H](NC(=O)OCc2ccccc2)c2ccc(F)cc2)c1,inhibition,"PRVABC59, Concentration 49.5 uM, Number of replicates 2.0, Standard deviation 0.5315909510099626 %",1.43%
same,inhibition,"PRVABC59, Concentration 99.01 uM, Number of replicates 2.0, Standard deviation 0.7442277023062145 %",8.36%
same,inhibition,"PRVABC59, Concentration 198.0 uM, Number of replicates 2.0, Standard deviation 0.5134389777058966 %",25.7%
CCCCCC(=O)N[C@H](C(=O)NCc1ccc(NC(=N)N)cc1)c1ccc(OCc2ccccc2)cc1,inhibition,"PRVABC59, Concentration 49.5 uM, Number of replicates 2.0, Standard deviation 4.889627391275408 %",4.26%
same,inhibition,"PRVABC59, Concentration 99.01 uM, Number of replicates 2.0, Standard deviation 2.962062980256652 %",19.3%
same,inhibition,"PRVABC59, Concentration 198.0 uM, Number of replicates 2.0, Standard deviation 2.9458988209157537 %",67.5%
NCc1cccc(NC(=O)[C@@H](NC(=O)OCc2ccccc2)c2ccc(Br)cc2)c1,inhibition,"PRVABC59, Concentration 49.5 uM, Number of replicates 2.0, Standard deviation 0.867338983981324 %",10%
same,inhibition,"PRVABC59, Concentration 99.01 uM, Number of replicates 2.0, Standard deviation 0.4728161592371566 %",98.2%
same,inhibition,"PRVABC59, Concentration 198.0 uM, Number of replicates 2.0, Standard deviation 0.18671930544775084 %",97.9%
NCc1cccc(NC(=O)[C@@H](NC(=O)OCc2ccccc2)c2ccc(F)c(F)c2)c1,inhibition,"PRVABC59, Concentration 49.5 uM, Number of replicates 2.0, Standard deviation 0.33969955290034887 %",-2.45%
same,inhibition,"PRVABC59, Concentration 99.01 uM, Number of replicates 2.0, Standard deviation 0.8168349211729018 %",6.3%
same,inhibition,"PRVABC59, Concentration 198.0 uM, Number of replicates 2.0, Standard deviation 1.2939689407463024 %",43.9%
NCc1cccc(NC(=O)c2ccc(OCc3ccccc3)cc2)c1,inhibition,"PRVABC59, Concentration 49.5 uM, Number of replicates 2.0, Standard deviation 1.3665778981704908 %",1.2%
same,inhibition,"PRVABC59, Concentration 99.01 uM, Number of replicates 2.0, Standard deviation 3.6407499729049095 %",22.5%
same,inhibition,"PRVABC59, Concentration 198.0 uM, Number of replicates 2.0, Standard deviation 29.263434924261905 %",26.6%
C[C@@H](C(=O)Nc1cccc(CN)c1)c1ccc(OCc2ccccc2)cc1,inhibition,"PRVABC59, Concentration 49.5 uM, Number of replicates 2.0, Standard deviation 0.17467234529733644 %",-0.009%
same,inhibition,"PRVABC59, Concentration 99.01 uM, Number of replicates 2.0, Standard deviation 10.257482850017862 %",21.6%
same,inhibition,"PRVABC59, Concentration 198.0 uM, Number of replicates 2.0, Standard deviation 0.22285904793408415 %",62.2%
c1ccc2c([C@H]3CCN(CCC4CCOCC4)C3)c[nH]c2c1,inhibition,"PRVABC59, Concentration 49.5 uM, Number of replicates 2.0, Standard deviation 1.2406953242285323 %",12.1%
same,inhibition,"PRVABC59, Concentration 99.01 uM, Number of replicates 2.0, Standard deviation 0.23839741086829247 %",18.5%
same,inhibition,"PRVABC59, Concentration 198.0 uM, Number of replicates 2.0, Standard deviation 0.8459297336369422 %",27.9%
O=S(=O)(Nc1ccc(Oc2ccccc2Cl)cc1)c1c[nH]c2ccc(Cl)cc12,inhibition,"PRVABC59, Concentration 49.5 uM, Number of replicates 2.0, Standard deviation 1.8433959322838933 %",11%
same,inhibition,"PRVABC59, Concentration 99.01 uM, Number of replicates 2.0, Standard deviation 3.1252865977713378 %",14.3%
same,inhibition,"PRVABC59, Concentration 198.0 uM, Number of replicates 2.0, Standard deviation 3.9544884158217 %",39%
O=C1NCc2ccccc2C12CCN(Cc1cc3ccc(F)cc3[nH]1)CC2,inhibition,"PRVABC59, Concentration 49.5 uM, Number of replicates 2.0, Standard deviation 3.3747851513626115 %",6.9%
same,inhibition,"PRVABC59, Concentration 99.01 uM, Number of replicates 2.0, Standard deviation 2.4802388593809592 %",13.2%
same,inhibition,"PRVABC59, Concentration 198.0 uM, Number of replicates 2.0, Standard deviation 2.1357042200194405 %",18.5%
NCc1cccc(NC(=O)[C@@H](NC(=O)OCc2ccccc2)c2ccc(OCc3ccccc3)cc2)c1,inhibition,"PRVABC59, Concentration 49.5 uM, Number of replicates 2.0, Standard deviation 0.012122107981309298 %",99.6%
same,inhibition,"PRVABC59, Concentration 99.01 uM, Number of replicates 2.0, Standard deviation 0.01616281064174573 %",99.1%
same,inhibition,"PRVABC59, Concentration 198.0 uM, Number of replicates 2.0, Standard deviation 0.06465124256698292 %",97.8%
CCCCCC(=O)N[C@H](C(=O)NCc1ccc(N)nc1)c1ccc(OCc2ccccc2)cc1,inhibition,"PRVABC59, Concentration 49.5 uM, Number of replicates 2.0, Standard deviation 0.04494641077638166 %",-2.18%
same,inhibition,"PRVABC59, Concentration 99.01 uM, Number of replicates 2.0, Standard deviation 0.3023657059020049 %",1.76%
same,inhibition,"PRVABC59, Concentration 198.0 uM, Number of replicates 2.0, Standard deviation 0.018387068425059654 %",-1.18%
CCCCCC(=O)N[C@H](C(=O)NCc1cccc(CN)c1)c1ccc(OCc2ccccc2)cc1,inhibition,"PRVABC59, Concentration 49.5 uM, Number of replicates 2.0, Standard deviation 0.8118332703664171 %",-3.7%
same,inhibition,"PRVABC59, Concentration 99.01 uM, Number of replicates 2.0, Standard deviation 11.543494465765306 %",89.7%
same,inhibition,"PRVABC59, Concentration 198.0 uM, Number of replicates 2.0, Standard deviation 0.4445743989869767 %",99%
NCc1ccc(NC(=O)[C@@H](NC(=O)OCc2ccccc2)c2ccc(OCc3ccccc3)cc2)cc1,inhibition,"PRVABC59, Concentration 49.5 uM, Number of replicates 2.0, Standard deviation 1.551749181482573 %",7.22%
same,inhibition,"PRVABC59, Concentration 99.01 uM, Number of replicates 2.0, Standard deviation 2.287213711046402 %",11.8%
same,inhibition,"PRVABC59, Concentration 198.0 uM, Number of replicates 2.0, Standard deviation 0.9961100816492645 %",23%
NC1(c2cccc(NC(=O)[C@@H](NC(=O)OCc3ccccc3)c3ccc(OCc4ccccc4)cc3)c2)CCC1,inhibition,"PRVABC59, Concentration 49.5 uM, Number of replicates 2.0, Standard deviation 2.468656231060589 %",14.2%
same,inhibition,"PRVABC59, Concentration 99.01 uM, Number of replicates 2.0, Standard deviation 1.4495575723595426 %",30.7%
same,inhibition,"PRVABC59, Concentration 198.0 uM, Number of replicates 2.0, Standard deviation 0.13484294125181392 %",82.7%
CCCCCC(=O)N[C@H](C(=O)N1CCC(CN)CC1)c1ccc(OCc2ccccc2)cc1,inhibition,"PRVABC59, Concentration 49.5 uM, Number of replicates 2.0, Standard deviation 1.1847944417619873 %",5.06%
same,inhibition,"PRVABC59, Concentration 99.01 uM, Number of replicates 2.0, Standard deviation 0.3935504126553241 %",10.8%
same,inhibition,"PRVABC59, Concentration 198.0 uM, Number of replicates 2.0, Standard deviation 0.8347422741682105 %",26.5%
